The source of these data is PubChem BioAssay (EPA / NIEHS).

Activity calls are given as the source filed them. How the source made its calls: active means hit-call score of the fitted dose curve at least 0.9, where 1 is the maximum; inactive means score below 0.9.

The AC50 is the midpoint of the concentration-response curve, whichever way the signal moves.

Read-out in experiment [1]: Thrombomodulin, THBD (gene 7056)
Briefly: BSK_CASM3C_Thrombomodulin: BioMAP Diversity Plus: CASM3C Assay for Thrombomodulin Biomarker Activity (AID 2283051).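 Further: thrombomodulin protein level measured by ELISA 24 h after dosing.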 Conditions: primary human coronary artery smooth muscle cells; actives raise or lower the signal.

Read-out in experiment [2]: Tissue Factor, F3 (gene 2152)
Briefly: BSK_CASM3C_TissueFactor: BioMAP Diversity Plus: CASM3C Assay for Tissue Factor Biomarker Activity (AID 2283052).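 Further: cell surface tissue factor protein level read by ELISA.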 Conditions: primary human coronary artery smooth muscle cells; actives raise or lower the signal.

Read-out in experiment [3]: Interferon-gamma inducible Protein 10 (IP10), CXCL10 (gene 3627)
Briefly: BSK_hDFCGF_IP10: BioMAP Diversity Plus: hDFCGF Assay for Interferon-gamma inducible Protein 10 (IP10) Biomarker Activity (AID 2283053). As to conditions: primary human foreskin fibroblasts; actives raise or lower the signal. Summed up:
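Chemical-treated human skin fibroblasts (primary) were sampled at 24 h for IP-10 by ELISA. Both increases and decreases relative to DMSO were scored.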

Read-out in experiment [4]: Urokinase-type plasminogen activator receptor (uPAR), PLAUR (gene 5329)
Briefly: BSK_CASM3C_uPAR: BioMAP Diversity Plus: CASM3C Assay for Urokinase-type plasminogen activator receptor (uPAR) Biomarker Activity (AID 2283054).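 Further: cell-surface uPAR protein level quantified by ELISA.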 Conditions: primary human coronary artery smooth muscle cells; actives raise or lower the signal.

Read-out in experiment [5]: Vascular cell adhesion molecule 1 (VCAM1), VCAM1 (gene 7412)
Briefly: BSK_CASM3C_VCAM1: BioMAP Diversity Plus: CASM3C Assay for Vascular cell adhesion molecule 1 (VCAM1) Biomarker Activity (AID 2283055).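 Further: VCAM-1 protein level quantified by ELISA on the cells.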 As to conditions: primary human coronary artery smooth muscle cells; actives raise or lower the signal.

Read-out in experiment [6]: Collagen III, COL3A1 (gene 1281)
Briefly: BSK_hDFCGF_CollagenIII: BioMAP Diversity Plus: hDFCGF Assay for Collagen III Biomarker Activity (AID 2283056). Conditions: primary human foreskin fibroblasts; actives raise or lower the signal. Summed up: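 Cells: human foreskin fibroblasts, primary. Dosing followed by 24 h incubation, then ELISA for collagen III. Both increases and decreases scored relative to DMSO.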

Read-out in experiment [7]: Epidermal growth factor receptor (EGFR), EGFR (gene 1956)
Briefly: BSK_hDFCGF_EGFR: BioMAP Diversity Plus: hDFCGF Assay for Epidermal growth factor receptor (EGFR) Biomarker Activity (AID 2283057). Conditions: primary human foreskin fibroblasts; actives raise or lower the signal. An outline of the steps:
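Cell-based multiplexed assay in primary human foreskin fibroblasts. EGFR is read by ELISA 24 h after treatment and compared with DMSO controls.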

Read-out in experiment [8]: Interleukin-8 (IL8), CXCL8 (gene 3576)
Briefly: BSK_hDFCGF_IL8: BioMAP Diversity Plus: hDFCGF Assay for Interleukin-8 (IL8) Biomarker Activity (AID 2283058). As to conditions: primary human foreskin fibroblasts; actives raise or lower the signal. Summed up: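 IL-8 levels from compound-treated primary human fibroblasts were read by ELISA at 24 h, with DMSO serving as baseline for bidirectional fitting.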

The nature of experiment [9]: BSK_hDFCGF_Proliferation: Cell Proliferation Assessment in the BioMAP Diversity Plus: hDFCGF Assay (AID 2283059).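 Further: curves fitted for both rise and fall of signal versus DMSO baseline.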 Conditions: primary human foreskin fibroblasts. An outline of the steps: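 Sub-confluent human foreskin fibroblast cultures receive test chemical […]. Relative cell number is quantified by sulforhodamine B staining (0.1%, after 10% TCA fixation) at 560 nm, with bidirectional fitting referenced to DMSO.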

Read-out in experiment [10]: Macrophage colony-stimulating factor (MCSF), CSF1 (gene 1435)
Briefly: BSK_hDFCGF_MCSF: BioMAP Diversity Plus: hDFCGF Assay for Macrophage colony-stimulating factor (MCSF) Biomarker Activity (AID 2283060). As to conditions: primary human foreskin fibroblasts; actives raise or lower the signal. An outline of the steps:
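M-CSF levels, determined by ELISA, are taken at 24 h after dosing human skin fibroblasts. Responses in either direction are fitted with DMSO serving as the baseline.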

Read-out in experiment [11]: TIMP metallopeptidase inhibitor 1 (TIMP1), TIMP1 (gene 7076)
Briefly: BSK_hDFCGF_TIMP1: BioMAP Diversity Plus: hDFCGF Assay for TIMP metallopeptidase inhibitor 1 (TIMP1) Biomarker Activity (AID 2283062). As to conditions: primary human foreskin fibroblasts; actives raise or lower the signal. Summed up: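 Fibroblasts from human foreskin are treated with test chemical and harvested at 24 h. TIMP-1 is quantified by ELISA, and gain or loss of signal is scored against DMSO.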

Read-out in experiment [12]: Monokine induced gamma interferon (MIG), CXCL9 (gene 4283)
Briefly: BSK_hDFCGF_MIG: BioMAP Diversity Plus: hDFCGF Assay for Monokine induced gamma interferon (MIG) Biomarker Activity (AID 2283063). As to conditions: primary human foreskin fibroblasts; actives raise or lower the signal. Summed up: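 MIG signal, determined by ELISA, reflects 24 h chemical exposure of human skin primary fibroblasts. DMSO serves as negative control and baseline.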

Read-out in experiment [13]: Matrix Metallopeptidase 1 (MMP1), MMP1 (gene 4312)
Briefly: BSK_hDFCGF_MMP1: BioMAP Diversity Plus: hDFCGF Assay for Matrix Metallopeptidase 1 (MMP1) Biomarker Activity (AID 2283064). As to conditions: primary human foreskin fibroblasts; actives raise or lower the signal. Summed up: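 ELISA read-out of MMP1 from human foreskin fibroblasts (primary skin cells), 24 h post-dose. Gain or loss of signal was fitted bidirectionally versus DMSO negative control; cytotoxicity was checked by SRB in parallel cultures.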

Read-out in experiment [14]: Vascular cell adhesion molecule 1 (VCAM1), VCAM1 (gene 7412)
Briefly: BSK_hDFCGF_VCAM1: BioMAP Diversity Plus: hDFCGF Assay for Vascular cell adhesion molecule 1 (VCAM1) Biomarker Activity (AID 2283065).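 On AC50: VCAM-1 protein level quantified by ELISA after 24 h chemical exposure.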 Conditions: primary human foreskin fibroblasts; actives raise or lower the signal. An outline of the steps: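 Cells are dosed, cultured for 24 h, then VCAM-1 is quantified by ELISA; signal increases and decreases are both fitted relative to DMSO.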

Read-out in experiment [15]: Plasminogen activator inhibitor-1 (PAI1), SERPINE1 (gene 5054)
Briefly: BSK_hDFCGF_PAI1: BioMAP Diversity Plus: hDFCGF Assay for Plasminogen activator inhibitor-1 (PAI1) Biomarker Activity (AID 2283066). As to conditions: primary human foreskin fibroblasts; actives raise or lower the signal. Summed up:
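Human skin fibroblast cultures receive chemical for 24 h before PAI-1 is measured by ELISA; signal changes are fitted bidirectionally against DMSO-treated wells.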

Read-out in experiment [16]: Intercellular Adhesion Molecule 1 (ICAM1), ICAM1 (gene 3383)
Briefly: BSK_KF3CT_ICAM1: BioMAP Diversity Plus: KF3CT Assay for Intercellular Adhesion Molecule 1 (ICAM1) Biomarker Activity (AID 2283067). Conditions: primary human keratinocytes with fibroblasts; actives raise or lower the signal. An outline of the steps:
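Dose the keratinocyte/fibroblast co-culture, wait 24 h, measure ICAM-1 by ELISA, then fit increases or decreases against DMSO. Cytotoxicity is checked in parallel cultures by SRB total-protein staining.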

Read-out in experiment [17]: Interferon-gamma inducible Protein 10 (IP10), CXCL10 (gene 3627)
Briefly: BSK_KF3CT_IP10: BioMAP Diversity Plus: KF3CT Assay for Interferon-gamma inducible Protein 10 (IP10) Biomarker Activity (AID 2283068). Conditions: primary human keratinocytes with fibroblasts; actives raise or lower the signal. An outline of the steps:
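ELISA read-out of IP-10 after 24 h chemical dosing of human skin primary co-culture (keratinocytes, foreskin fibroblasts). Gain or loss of signal relative to DMSO, bidirectional curve fit.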

A short description of experiment [18]: BSK_KF3CT_SRB: Viability Assessment in the BioMAP Diversity Plus: KF3CT Assay (AID 2283069).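 Further: total protein by sulforhodamine B staining as a cytotoxicity measure; fitted for both signal gain and loss against DMSO baseline.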 Conditions: primary human keratinocytes with fibroblasts. Summed up: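 SRB read-out at 560 nm (0.1% stain, TCA-fixed cells) gauges overt cytotoxicity in a human skin keratinocyte–fibroblast co-culture 24 h post-dosing. Signal change was fitted bidirectionally relative to DMSO control.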

Read-out in experiment [19]: Interleukin-1 alpha (IL1a), IL1A (gene 3552)
Briefly: BSK_KF3CT_IL1a: BioMAP Diversity Plus: KF3CT Assay for Interleukin-1 alpha (IL1a) Biomarker Activity (AID 2283070). As to conditions: primary human keratinocytes with fibroblasts; actives raise or lower the signal. An outline of the steps:
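Primary skin co-culture (keratinocytes, foreskin fibroblasts), 24 h exposure; ELISA for IL-1a; bidirectional curve fit vs DMSO.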

Experiment [20] in a line: BSK_hDFCGF_SRB: Viability Assessment in the BioMAP Diversity Plus: hDFCGF Assay (AID 2283061).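 Further: cells exposed to compound for 24 h before the read.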 As to conditions: primary human foreskin fibroblasts. An outline of the steps:
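Cells were dosed with test chemical, cultured 24 h, fixed with 10% TCA, then stained with 0.1% SRB and read at 560 nm. The fibroblasts were human foreskin primary cells, and DMSO served as baseline.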

Turning to `O=C(CCl)NCO`, the result in experiment [1], in experiment [2], in experiment [3], in experiment [4], in experiment [5] and in [6] was inactive. Further, the outcome in experiment [7], in [8], in experiment [9], in experiment [10], in experiment [11] and in [12] was inactive. The result in experiment [13], in [14], in [15], in [16], in experiment [17] and in experiment [18] was inactive. The result in experiment [19] was inactive.

With `CCCCCCCCCCCCc1cccc(S(=O)(=O)O)c1`, the result in [1], in [2], in [4] and in experiment [5] was inactive. The AC50 in experiment [3] is 12.7 µM (active); in [6], 16.2 µM (active); in [7] it was 11.8 µM (active); in experiment [9], 8.86 µM (active); in experiment [10], 12.5 µM (active); in [20], 18.1 µM (active). Moreover, the AC50 in experiment [11] was 30.1 µM (active); in experiment [12], 27.6 µM (active); in experiment [13], 28.3 µM (active); in experiment [14], 12 µM (active); in experiment [15] it was 9.68 µM (active); in experiment [16], 28.4 µM (active). Further, the AC50 is 16.5 µM (active) in [17], 26.5 µM (active) in experiment [18] and 33.3 µM (active) in experiment [19].

As for `Oc1ccc(Cc2ccc(O)cc2)cc1`, the outcome in experiment [1], in experiment [2], in experiment [3], in experiment [4], in [5] and in experiment [6] was inactive. Also, the outcome in experiment [7], in [8], in experiment [9], in [10], in experiment [20] and in experiment [11] was inactive. The outcome in [12], in experiment [13], in [14], in experiment [15], in experiment [16] and in [17] was inactive. Further, the outcome in experiment [18] and in experiment [19] was inactive.

For `Cc1cc(Cl)ccc1OC(C)C(=O)O` (stereo not drawn), the outcome in experiment [1], in experiment [2], in experiment [3], in experiment [4], in [5] and in [6] was inactive. Moreover, the result in experiment [7], in [8], in experiment [9], in experiment [10], in experiment [20] and in experiment [11] was inactive. Moreover, the outcome in experiment [12], in [13], in experiment [14], in experiment [15], in [16] and in experiment [17] was inactive. The result in experiment [18] and in [19] was inactive.

Turning to `CCOP(=O)(OCC)SCCSCC`, the outcome in experiment [1], in [2], in experiment [3], in experiment [4], in experiment [5] and in [6] was inactive. Also, the result in experiment [7], in experiment [8], in [9], in experiment [10], in [20] and in experiment [11] was inactive. The outcome in experiment [12], in experiment [13], in [14], in experiment [15], in experiment [16] and in experiment [17] was inactive. Moreover, the outcome in [18] and in [19] was inactive.
